Assay results from PubChem BioAssay (Tox21).
Values joined by “and” are separate entries in the source; they are usually repeats but may differ in a detail not shown here. Equal values may be shown once. Inconclusive results are not listed. More than one record can exist for a structure, and the calls need not agree. Active and inactive are the calls of the source. Unless noted, calls follow the shape of the dose curve; as a rule, active = well fitted curve in the direction sought with a large enough effect in the repeat runs; inconclusive = weak or mixed curves; inactive = no such curve, though single readings can be large; an effect the other way counts as inactive or inconclusive.

Columns and labels:
[1] = qHTS assay to identify small molecule antagonists of the peroxisome proliferator-activated receptor delta (PPARd) signaling pathway - cell viability counter screen (AID 743213); also: nearly all actives have a fitted effect of over 50% in size; also: potency is read from the fitted curve at half-maximal effect
Outline: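 Viability counter-screen, qHTS format: PPARd-bla HEK293H, L165041 300 nM final, 17 h compound exposure at 37 C, CellTiter-Glo luminescence after 30 min RT.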

[2] = target: Bile acid receptor (Homo sapiens) (UniProt Q96RI1); test: qHTS assay to identify small molecule antagonists of the farnesoid-X-receptor (FXR) signaling pathway (AID 743217; active = well fitted inhibition curve with a large enough effect in the signal ratio in the repeat runs, not every such curve was filed as active; the % refers to the signal ratio; also: % is scaled to controls: 0 for no effect and ±100 for the full control effect)
Outline: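 Quantitative HTS, beta-lactamase reporter format: FXR-UAS-bla HEK 293T cells co-treated 16 h at 37 °C with compounds and 50 uM final chenodeoxycholic acid, then read by B/G FRET fluorescence.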

[3] = qHTS assay to identify small molecule agonists of the farnesoid-X-receptor (FXR) signaling pathway - cell viability counter screen (AID 743218); also: nearly all actives have a fitted effect of over 45% in size; also: potency is read from the fitted curve at half-maximal effect
Outline: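 Same-well cytotoxicity check on FXR-UAS-bla HEK 293T cells: 5 h attachment, 16 h compound at 37 C, CellTiter-Glo luminescence read at room temperature after 30 min.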

[4] = target: Bile acid receptor (Homo sapiens) (UniProt Q96RI1); test: qHTS assay to identify small molecule agonists of the farnesoid-X-receptor (FXR) signaling pathway (AID 743220; active = well fitted activation curve with a large enough effect in the signal ratio in the repeat runs, not every such curve was filed as active; the % refers to the signal ratio; also: % is scaled to controls: 0 for no effect and ±100 for the full control effect)
Outline: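 FXR-UAS-bla HEK 293T cells carrying a UAS-driven beta-lactamase reporter were plated for 5 h at 37C/5% CO2, then exposed to DMSO-dissolved Tox21 10K compounds for 16 h at 37C. A LiveBLAzer B/G FRET substrate was loaded for 2 h at room temperature before fluorescence reading.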

[5] = qHTS assay to identify small molecule antagonists of the farnesoid-X-receptor (FXR) signaling pathway - cell viability counter screen (AID 743221; active = well fitted cell-killing curve with a large enough effect in the repeat runs, not every such curve was filed as active; also: nearly all actives have a fitted effect of over 50% in size; also: potency is read from the fitted curve at half-maximal effect)
Outline: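 GeneBLAzer FXR-UAS-bla HEK 293T cells, compound plus chenodeoxycholic acid (50 uM final), 16 h at 37 C. CellTiter-Glo added to the same wells after the beta-lactamase read; luminescence read after 30 min at room temperature as viability.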

[6] = target: Vitamin D3 receptor (Homo sapiens) (UniProt P11473); test: qHTS assay to identify small molecule agonists of the vitamin D receptor (VDR) signaling pathway (AID 743222; calls by dose curve; also: % is scaled to controls: 0 for no effect and ±100 for the full control effect)
Outline: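 Using LiveBLAzer B/G FRET detection, agonism was scored in VDR-bla cells exposed overnight (16 h, 37C) to DMSO-dissolved compounds; substrate incubation was 2 h at room temperature.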

[7] = target: Vitamin D3 receptor (Homo sapiens) (UniProt P11473); test: qHTS assay to identify small molecule antagonists of the vitamin D receptor (VDR) signaling pathway (AID 743223; active = well fitted inhibition curve with a large enough effect in the signal ratio in the repeat runs, not every such curve was filed as active; the % refers to the signal ratio; also: potency is read from the fitted curve at half-maximal effect)
Outline: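 VDR-bla cells were treated with compound plus 3 nM final 1alpha,25-dihydroxyvitamin D3 for 16 h at 37C. Beta-lactamase reporter read by B/G FRET substrate fluorescence after 2 h at room temperature. qHTS format.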

[8] = qHTS assay to identify small molecule agonists of the vitamin D receptor (VDR) signaling pathway - cell viability counter screen (AID 743224); also: nearly all actives have a fitted effect of over 50% in size; also: potency is read from the fitted curve at half-maximal effect
Outline: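 Counter screen for cytotoxicity: VDR-bla cells at 2,000 cells/well, 16 h compound exposure, then CellTiter-Glo luminescence after the beta-lactamase measurement.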

[9] = qHTS assay to identify small molecule antagonists of the vitamin D receptor (VDR) signaling pathway - cell viability counter screen (AID 743225); also: nearly all actives have a fitted effect of over 50% in size; also: potency is read from the fitted curve at half-maximal effect
Outline: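 VDR-UAS-bla HEK 293T cells were plated and incubated 4 h at 37C, then dosed with compound plus 3 nM (final) 1-alpha,25-dihydroxyvitamin D3 for 16 h. After the 2 h beta-lactamase read, viability in the same wells was read as CellTiter-Glo luminescence after 30 min at room temperature.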

[10] = qHTS assay to identify small molecule agonists of the endoplasmic reticulum stress response signaling pathway - cell viability counter screen (AID 1159517; calls by dose curve; also: nearly all actives have a fitted effect of over 50% in size; also: potency is read from the fitted curve at half-maximal effect)
Outline: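 In parallel with the ESRE reporter read, cytotoxicity was scored by CellTiter-Glo luminescence (30 min, room temperature) on HeLa ESRE-bla cells dosed for 5 hr.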

[11] = qHTS assay to identify small molecule antagonists of the retinoid-related orphan receptor gamma (ROR-gamma) signaling pathway - cell viability counter screen (AID 1159520); also: nearly all actives have a fitted effect of over 50% in size; also: potency is read from the fitted curve at half-maximal effect
Outline: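 Tet-on ROR gamma CHO cells were given compounds for 2 hr, then doxycycline hyclate at 1 uM final, and incubated 16 hr at 37 C. Viability was measured as ATP content by CellTiter-Glo luminescence.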

[12] = qHTS assay to identify small molecule agonists of the AP-1 signaling pathway - cell viability counter screen (AID 1159525; calls by dose curve; also: nearly all actives have a fitted effect of over 55% in size; also: potency is read from the fitted curve at half-maximal effect)
Outline: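 Same-well cytotoxicity counter screen of the Tox21 10K library in ME-180 cells. The readout is ATP-dependent luminescence after 5 h compound treatment. Data are normalised to DMSO and tetra n-octyl ammonium bromide controls.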

[13] = qHTS assay to identify small molecule agonists of the AP-1 signaling pathway (AID 1159526; calls by dose curve; also: % is scaled to controls: 0 for no effect and ±100 for the full control effect)
[14] = qHTS assay to identify small molecule agonists of the RXR signaling pathway - cell viability counter screen (AID 1159529); also: nearly all actives have a fitted effect of over 50% in size; also: potency is read from the fitted curve at half-maximal effect
Outline: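 RXR-alpha-UAS-bla HEK 293T cells in medium with 2% charcoal-stripped FBS were pre-incubated 5 hr, then compound-treated 16 hr at 37 C. Viability was read by CellTiter-Glo luminescence in the same wells as the beta-lactamase assay, with tetraoctyl ammonium bromide as positive control.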

[15] = qHTS assay to identify small molecule antagonists of the retinoid acid receptor (RAR) signaling pathway - cell viability counter screen (AID 1159551); also: nearly all actives have a fitted effect of over 35% in size; also: potency is read from the fitted curve at half-maximal effect
Outline: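 Measured by luminescent ATP detection, viability reflects C3RL4 cells treated 6 h at 37 C with test chemicals in the presence of 1 uM (final) retinol.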

[16] = target: Peroxisome proliferator-activated receptor delta (Homo sapiens) (UniProt Q03181); test: qHTS assay to identify small molecule antagonists of the peroxisome proliferator-activated receptor delta (PPARd) signaling pathway (AID 743215; active = well fitted inhibition curve with a large enough effect in the signal ratio in the repeat runs, not every such curve was filed as active; the % refers to the signal ratio;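 also: cells stimulated with agonist L165041 at 300 nM final during compound exposure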; also: potency is read from the fitted curve at half-maximal effect)
Outline: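 Screen format: qHTS, antagonist mode. HEK293H PPARd-bla cells received compound and 300 nM L165041 (final), 17 h, 37 C. Beta-lactamase detected via FRET substrate fluorescence, 2 h, room temperature.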

[17] = target: Nuclear receptor ROR-gamma (Homo sapiens) (UniProt P51449); test: qHTS assay to identify small molecule antagonists of the retinoid-related orphan receptor gamma (ROR-gamma) signaling pathway (AID 1159521; also: nearly all actives have a fitted effect of over 50% in size; also: potency is read from the fitted curve at half-maximal effect)
Outline: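 Tet-on ROR-gamma CHO cells with ROR response element-luciferase reporter; compounds added 2 hr before 1 uM doxycycline induction, then 16 hr at 37 C. Antagonism scored as decreased ONE-Glo luminescence.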

[18] = target: Retinoic acid receptor RXR-alpha (Homo sapiens) (UniProt P19793); test: qHTS assay to identify small molecule agonists of the RXR signaling pathway (AID 1159527; calls by dose curve; also: % is scaled to controls: 0 for no effect and ±100 for the full control effect; nearly all actives have a fitted effect of over 35% in size)
Outline: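 GeneBLAzer RXR-alpha-UAS-bla HEK 293T cells in 2% charcoal-stripped FBS medium were exposed to compounds for 16 hr at 37 C in agonist mode. Beta-lactamase reporter read as 460/530 nm FRET ratio after 2 hr substrate loading.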

[19] = target: Peroxisome proliferator-activated receptor delta (Homo sapiens) (UniProt Q03181); test: qHTS assay to identify small molecule agonists of the peroxisome proliferator-activated receptor delta (PPARd) signaling pathway (AID 743212; calls by dose curve; also: % is scaled to controls: 0 for no effect and ±100 for the full control effect)
Outline: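 Tox21 library screened in GeneBLAzer PPARd UAS-bla HEK293H cells. After compound treatment at 37 C, a FRET-based beta-lactamase substrate was applied for 2 h and fluorescence recorded.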

Sequence of Peroxisome proliferator-activated receptor delta (Homo sapiens) (Q03181 whole entry, looked up): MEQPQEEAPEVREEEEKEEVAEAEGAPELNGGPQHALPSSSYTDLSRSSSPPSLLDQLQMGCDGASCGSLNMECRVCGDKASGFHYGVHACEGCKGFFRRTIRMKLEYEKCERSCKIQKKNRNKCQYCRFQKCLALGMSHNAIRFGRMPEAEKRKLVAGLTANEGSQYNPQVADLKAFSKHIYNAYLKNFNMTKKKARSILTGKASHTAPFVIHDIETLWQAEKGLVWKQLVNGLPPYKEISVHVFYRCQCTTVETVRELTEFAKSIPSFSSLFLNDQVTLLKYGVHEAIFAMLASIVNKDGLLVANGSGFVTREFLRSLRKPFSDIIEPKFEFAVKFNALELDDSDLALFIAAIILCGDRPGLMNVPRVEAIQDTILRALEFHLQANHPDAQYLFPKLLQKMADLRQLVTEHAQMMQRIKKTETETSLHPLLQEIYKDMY
Sequence of Vitamin D3 receptor (Homo sapiens) (P11473 whole entry, looked up): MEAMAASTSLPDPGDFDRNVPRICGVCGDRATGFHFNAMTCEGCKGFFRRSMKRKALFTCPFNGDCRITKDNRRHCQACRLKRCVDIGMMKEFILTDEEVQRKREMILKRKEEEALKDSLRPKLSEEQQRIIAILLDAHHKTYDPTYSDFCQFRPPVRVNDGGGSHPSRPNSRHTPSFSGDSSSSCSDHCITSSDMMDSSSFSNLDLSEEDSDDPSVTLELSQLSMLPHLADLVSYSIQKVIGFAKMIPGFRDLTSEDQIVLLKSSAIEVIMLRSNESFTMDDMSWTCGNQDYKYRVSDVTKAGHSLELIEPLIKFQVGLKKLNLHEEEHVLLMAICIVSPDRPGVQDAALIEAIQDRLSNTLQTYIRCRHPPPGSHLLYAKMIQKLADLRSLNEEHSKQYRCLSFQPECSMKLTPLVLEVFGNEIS
Sequence of Bile acid receptor (Homo sapiens) (Q96RI1 whole entry, looked up): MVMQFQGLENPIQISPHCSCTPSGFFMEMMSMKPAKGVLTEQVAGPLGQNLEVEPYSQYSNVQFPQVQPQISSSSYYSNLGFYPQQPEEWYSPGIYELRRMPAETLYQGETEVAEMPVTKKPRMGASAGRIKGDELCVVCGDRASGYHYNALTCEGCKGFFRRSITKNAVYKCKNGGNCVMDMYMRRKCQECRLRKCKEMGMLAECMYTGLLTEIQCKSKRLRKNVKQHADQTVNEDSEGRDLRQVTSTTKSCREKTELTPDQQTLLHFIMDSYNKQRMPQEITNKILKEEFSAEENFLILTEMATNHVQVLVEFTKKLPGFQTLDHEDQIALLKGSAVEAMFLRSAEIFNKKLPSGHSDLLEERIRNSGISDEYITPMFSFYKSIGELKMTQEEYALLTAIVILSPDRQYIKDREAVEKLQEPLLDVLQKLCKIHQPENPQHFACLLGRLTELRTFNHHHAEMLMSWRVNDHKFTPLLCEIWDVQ
Sequence of Retinoic acid receptor RXR-alpha (Homo sapiens) (P19793 whole entry, looked up): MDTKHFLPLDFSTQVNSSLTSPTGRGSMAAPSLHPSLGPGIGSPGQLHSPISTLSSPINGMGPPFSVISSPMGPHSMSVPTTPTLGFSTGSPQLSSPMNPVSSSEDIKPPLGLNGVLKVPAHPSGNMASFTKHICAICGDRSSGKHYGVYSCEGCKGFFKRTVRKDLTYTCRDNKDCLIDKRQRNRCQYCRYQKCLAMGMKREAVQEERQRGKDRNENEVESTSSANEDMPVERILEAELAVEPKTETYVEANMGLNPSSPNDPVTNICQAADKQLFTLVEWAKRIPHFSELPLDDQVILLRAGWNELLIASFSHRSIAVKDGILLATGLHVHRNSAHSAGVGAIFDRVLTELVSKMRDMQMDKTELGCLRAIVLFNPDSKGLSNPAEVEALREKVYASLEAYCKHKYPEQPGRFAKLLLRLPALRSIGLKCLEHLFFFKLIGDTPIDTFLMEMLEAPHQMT

CCCCCCCCCC(=O)N(C)C
inactive: Potency [1] | Potency [2] | Potency [3] | Potency [4] | Potency [5] | Potency [6] | Potency [7] | Potency [8] | Potency [9] | Potency [10] | Potency [11] | Potency [12] | Potency [13] | Potency [14] | Potency [15]

O=C(Nc1ccc(Cl)cc1)Nc1ccc(Cl)c(C(F)(F)F)c1
active: Potency [16] 26.6 µM | Potency [5] 16.8 µM | Potency [8] 11.9 µM | Potency [9] 12 µM | Potency [10] 21.3 µM | Potency [11] 23.7 µM | Potency [17] 7.5 µM | Potency [12] 16.9 µM | Potency [14] 12 µM | Potency [15] 29.8 µM
inactive: Potency [4]

CCCCCCCOC(=O)c1ccc(O)cc1
active: Potency [9] 38.9 µM | Potency [10] 54.9 µM | Potency [12] 49 µM | Potency [14] 55 µM
inactive and 34.7 µM (active): Potency [1]
inactive: Potency [3] | Potency [4] | Potency [5] | Potency [6] | Potency [11] | Potency [17] | Potency [18] | Potency [15]

O=C1NCN(c2ccccc2)C12CCN(CCCC(c1ccc(F)cc1)c1ccc(F)cc1)CC2
active: Potency [1] 21.1 µM | Potency [3] 26.6 µM | Potency [5] 33.5 µM | Potency [10] 23.9 µM | Potency [11] 33.5 µM | Potency [17] 26.6 µM | Potency [12] 21.3 µM | Potency [14] 21.3 µM

CCCCCCCCCCCCCC[n+]1ccccc1
active: Potency [1] 24.5 µM | Potency [5] 54.9 µM | Potency [7] 43.6 µM | Potency [8] 24.5 µM | Potency [9] 24.5 µM | Potency [10] 17.4 µM | Potency [11] 61.1 µM | Potency [17] 4.86 µM | Potency [12] 49 µM | Potency [14] 12.3 µM

CCCCCCOc1cc(C)c(O)c(C)c1C
inactive: outcome [19] | Potency [1] | Potency [16] | Potency [3] | Potency [6] | Potency [7]
active: Potency [8] 39.4 µM | Potency [9] 35.1 µM | Potency [10] 55.6 µM | Potency [11] 61.9 µM | Potency [17] 49.2 µM | Potency [12] 44.2 µM | Potency [14] 35.1 µM

Oc1ccc(-c2ccccc2)c(Cl)c1
inactive: outcome [19] | Potency [1] | Potency [16] | Potency [3] | Potency [5] | Potency [6] | Potency [7] | Potency [9] | Potency [10] | Potency [17] | Potency [15]

S=C(SSSSSSC(=S)N1CCCCC1)N1CCCCC1
inactive: Potency [4] | Potency [7] | Potency [9] | Potency [10] | viability change, negative = cytotoxic [12] 2.16% [at 15.8 µM]
active: Potency [1] 0.382 µM | Potency [8] 0.271 µM | Potency [17] 0.239 µM | Potency [14] 0.606 µM
